Assay [1] addresses Histone deacetylase 3 (Homo sapiens) (UniProt O15379). The assay can be described thus: NVS_ENZ_hHDAC3: NovaScreen (NVS) Enzymatic Assay for human Histone Deacetylase 3 (HDAC3) (AID 2283163). The method in brief: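 Recombinant human HDAC3 with fluorescent substrate, 1 h after dosing; product separated from substrate by electrophoretic mobility shift and read by fluorescence. Primary screen at 25 uM in duplicate; actives (e.g. ≥30% inhibition) retested in concentration-response up to 50 uM.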

In assay [2] the target is Glycogen synthase kinase-3 beta (Homo sapiens) (UniProt P49841). The assay is described as follows: NVS_ENZ_hGSK3b: NovaScreen (NVS) Enzymatic Assay for human Glycogen Synthase Kinase-3 beta (GSK3b) (AID 2283165). The method in brief: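 Recombinant enzyme with specific fluorescent substrate, 1 h, product separated by electrophoretic mobility shift. Primary duplicate screen at 25 uM; actives (e.g. 30% inhibition) followed in singleton concentration-response to 50 uM. Signal loss fitted versus DMSO.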
Chain of Glycogen synthase kinase-3 beta (Homo sapiens) (P49841 whole entry, looked up): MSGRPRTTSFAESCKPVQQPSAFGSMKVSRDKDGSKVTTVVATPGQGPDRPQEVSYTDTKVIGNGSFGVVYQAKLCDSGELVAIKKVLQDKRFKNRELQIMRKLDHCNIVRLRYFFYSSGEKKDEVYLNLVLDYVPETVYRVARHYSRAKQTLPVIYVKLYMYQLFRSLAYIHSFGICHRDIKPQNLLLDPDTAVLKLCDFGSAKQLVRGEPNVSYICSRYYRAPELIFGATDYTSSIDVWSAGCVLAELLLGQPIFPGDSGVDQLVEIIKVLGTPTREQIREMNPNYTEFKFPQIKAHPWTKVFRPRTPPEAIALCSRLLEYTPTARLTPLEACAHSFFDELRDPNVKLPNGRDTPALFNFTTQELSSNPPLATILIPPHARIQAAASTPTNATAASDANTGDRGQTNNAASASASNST

Assay [3] concerns the target human MAP Kinase-Activated Protein Kinase 2 (MAPKAPK2), MAPKAPK2 (gene 9261) (UniProt P49137). The assay is described as follows: NVS_ENZ_hMAPKAPK2: NovaScreen (NVS) Enzymatic Assay for human MAP Kinase-Activated Protein Kinase 2 (MAPKAPK2) (AID 2283178). A digest of the protocol: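 Cell-free recombinant human MAPKAPK2 activity measured by fluorescence with electrophoretic mobility shift separation of substrate and product, 1 hr after dosing. Loss of signal versus DMSO; primary screen at 25 uM, concentration-response up to 50 uM.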

Assay [4] concerns the target human Matrix Metalloproteinase-3 (MMP3), MMP3 (gene 4314) (UniProt P08254). The assay is described as follows: NVS_ENZ_hMMP3: NovaScreen (NVS) Enzymatic Assay for human Matrix Metalloproteinase-3 (MMP3) (AID 2283185). A digest of the protocol: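 Cell-free recombinant human MMP3 activity, fluorescence intensity read 1 h after dosing. Primary screen duplicate at 25 uM, actives retested in concentration series; loss of signal vs DMSO baseline.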

Assay [5] has as its target human Phosphodiesterase 4A1 (PDE4A1), PDE4A (gene 5141) (UniProt P27815). The assay is described as follows: NVS_ENZ_hPDE4A1: NovaScreen (NVS) Enzymatic Assay for human Phosphodiesterase 4A1 (PDE4A1) (AID 2283191). A digest of the protocol: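 Cell-free recombinant human PDE4A1 with fluorescent substrate; product separated by electrophoretic mobility shift, 1 h. Screened at 25 uM, then up to 50 uM in concentration-response; loss of signal fitted against DMSO.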

In assay [6] the target is human Phosphodiesterase 10 (PDE10), PDE10A (gene 10846) (UniProt Q9Y233). The assay is described as follows: NVS_ENZ_hPDE10: NovaScreen (NVS) Enzymatic Assay for human Phosphodiesterase 10 (PDE10) (AID 2283195). The method in brief: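 Recombinant human PDE10 with fluorescent substrate, 1 h, product separated by electrophoretic mobility shift. Loss of enzyme activity fitted against DMSO; initial screen 25 uM in duplicate, actives run to 50 uM maximum.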

Assay [7] concerns the target human Janus Kinase 2 (Jak2), JAK2 (gene 3717) (UniProt O60674). The assay can be described thus: NVS_ENZ_hJak2: NovaScreen (NVS) Enzymatic Assay for human Janus Kinase 2 (Jak2) (AID 2283169). The method in brief: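 Cell-free recombinant human JAK2 enzyme activity assay, fluorescence/electrophoretic mobility shift read 1 h after dosing. Screened in duplicate at 25 uM, then concentration-response up to 50 uM; activity as signal loss relative to DMSO.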

In assay [8] the target is Mitogen-activated protein kinase 3 (Homo sapiens) (UniProt P27361). The assay can be described thus: NVS_ENZ_hMAPK3: NovaScreen (NVS) Enzymatic Assay for human Mitogen-Activated Protein Kinase 3 (MAPK 3) (AID 2283177). A digest of the protocol: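 Cell-free enzymatic assay with recombinant protein and specific substrate; fluorescence and electrophoretic mobility shift read-out 1 h after dosing. Primary screen duplicate at 25 uM; actives then run in concentration-response up to 50 uM, loss of signal versus DMSO.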
Chain of Mitogen-activated protein kinase 3 (Homo sapiens) (P27361 whole entry, looked up): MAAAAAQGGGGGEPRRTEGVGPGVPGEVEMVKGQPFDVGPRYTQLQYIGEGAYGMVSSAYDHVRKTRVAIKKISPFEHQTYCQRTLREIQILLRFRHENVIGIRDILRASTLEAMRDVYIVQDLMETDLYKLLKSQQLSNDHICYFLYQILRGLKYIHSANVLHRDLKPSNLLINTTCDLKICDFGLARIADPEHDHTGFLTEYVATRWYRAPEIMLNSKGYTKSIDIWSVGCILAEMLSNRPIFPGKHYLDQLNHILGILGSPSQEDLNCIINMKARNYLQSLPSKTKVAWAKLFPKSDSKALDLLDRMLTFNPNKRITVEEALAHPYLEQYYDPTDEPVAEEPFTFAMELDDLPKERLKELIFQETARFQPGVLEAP

Assay [9] has as its target human Phosphodiesterase 5 (PDE5), PDE5A (gene 8654) (UniProt O76074). The assay can be described thus: NVS_ENZ_hPDE5: NovaScreen (NVS) Enzymatic Assay for human Phosphodiesterase 5 (PDE5) (AID 2283194). A digest of the protocol:
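Recombinant human PDE5 with specific substrate, read 1 h after dosing by fluorescence with electrophoretic mobility-shift separation of substrate and product. Initial single-concentration duplicate screen at 25 uM, actives followed in concentration series; loss of activity versus DMSO.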

The target of assay [10] is human Ephrin type-A Receptor 1 (EphA1), EPHA1 (gene 2041) (UniProt P21709). The assay is described as follows: NVS_ENZ_hEphA1: NovaScreen (NVS) Enzymatic Assay for human Ephrin type-A Receptor 1 (EphA1) (AID 2283158).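 Note: activity is signal loss versus DMSO meaning EphA1 kinase inhibition.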 The method in brief:
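Biochemical kinase assay run cell-free; 1 h incubation; readout is fluorescence with mobility-shift separation of product. Concentration-response up to 50 uM for actives from a 25 uM screen.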

The target of assay [11] is human Matrix Metalloproteinase-2 (MMP2), MMP2 (gene 4313) (UniProt P08253). The assay can be described thus: NVS_ENZ_hMMP2: NovaScreen (NVS) Enzymatic Assay for human Matrix Metalloproteinase-2 (MMP2) (AID 2283184). A digest of the protocol:
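Cell-free recombinant MMP2 activity with a fluorescent substrate, read 1 h after dosing. Primary screen in duplicate at 25 uM; actives then run in concentration series; loss of signal fitted versus DMSO.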

The target in assay [12] is cAMP-dependent protein kinase catalytic subunit alpha (Homo sapiens) (UniProt P17612). The assay can be described thus: NVS_ENZ_hPKA: NovaScreen (NVS) Enzymatic Assay for human Protein Kinase A (PKA) (AID 2283192). A digest of the protocol:
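Recombinant human PKA with specific fluorescent substrate, product separated by electrophoretic mobility shift, read 1 h after dosing. Primary screen at 25 uM in duplicate; actives then run in concentration-response up to 50 uM, activity relative to DMSO.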

The target of assay [13] is human Phosphoinositide 3-kinase alpha (PI3Ka), PIK3CA (gene 5290) (UniProt P42336). The assay is described as follows: NVS_ENZ_hPI3Ka: NovaScreen (NVS) Enzymatic Assay for human Phosphoinositide 3-kinase alpha (PI3Ka) (AID 2283196). The method in brief: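 Chemicals were first screened at 25 uM in duplicate, then hits were run as concentration series up to 50 uM. Enzyme activity was measured by fluorescence after mobility-shift separation, with loss of signal relative to DMSO taken as activity.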
Chain of human Phosphoinositide 3-kinase alpha (PI3Ka), PIK3CA (gene 5290) (P42336 whole entry, looked up): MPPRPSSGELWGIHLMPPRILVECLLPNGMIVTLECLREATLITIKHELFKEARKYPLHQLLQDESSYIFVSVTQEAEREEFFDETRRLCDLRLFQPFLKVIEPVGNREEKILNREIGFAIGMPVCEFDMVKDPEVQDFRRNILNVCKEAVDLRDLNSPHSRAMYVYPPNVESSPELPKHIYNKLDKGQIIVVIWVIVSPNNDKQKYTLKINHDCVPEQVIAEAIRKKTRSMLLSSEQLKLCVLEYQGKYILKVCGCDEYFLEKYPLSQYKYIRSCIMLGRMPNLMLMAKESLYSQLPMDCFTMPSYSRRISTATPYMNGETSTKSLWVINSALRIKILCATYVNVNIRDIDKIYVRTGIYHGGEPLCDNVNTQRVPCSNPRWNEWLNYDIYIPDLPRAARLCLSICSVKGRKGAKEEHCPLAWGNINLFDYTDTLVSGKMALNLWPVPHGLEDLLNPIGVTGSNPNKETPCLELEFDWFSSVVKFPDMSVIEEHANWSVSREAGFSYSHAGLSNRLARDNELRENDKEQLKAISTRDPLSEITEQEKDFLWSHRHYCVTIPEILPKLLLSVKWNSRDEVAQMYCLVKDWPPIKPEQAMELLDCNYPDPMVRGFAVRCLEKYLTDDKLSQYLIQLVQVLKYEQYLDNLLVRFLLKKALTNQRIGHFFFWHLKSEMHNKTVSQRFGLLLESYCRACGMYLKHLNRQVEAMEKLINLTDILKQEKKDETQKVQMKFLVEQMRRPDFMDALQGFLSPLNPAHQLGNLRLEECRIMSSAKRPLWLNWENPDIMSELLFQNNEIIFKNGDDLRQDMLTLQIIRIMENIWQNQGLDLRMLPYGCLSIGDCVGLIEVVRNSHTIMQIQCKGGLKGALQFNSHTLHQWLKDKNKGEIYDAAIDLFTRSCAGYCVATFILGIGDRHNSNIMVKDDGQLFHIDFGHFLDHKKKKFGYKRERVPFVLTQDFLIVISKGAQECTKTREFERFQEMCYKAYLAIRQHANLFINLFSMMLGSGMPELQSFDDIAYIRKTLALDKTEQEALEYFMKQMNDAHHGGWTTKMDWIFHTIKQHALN

The target of assay [14] is human Matrix Metalloproteinase-7 (MMP7), MMP7 (gene 4316) (UniProt P09237). The assay can be described thus: NVS_ENZ_hMMP7: NovaScreen (NVS) Enzymatic Assay for human Matrix Metalloproteinase-7 (MMP7) (AID 2283183). A digest of the protocol: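 Cell-free fluorescence enzymatic assay read 1 h after compound addition, activity loss analyzed against DMSO. Primary duplicate testing at 25 uM; compounds meeting threshold rerun in singleton concentration-response up to 50 uM.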

For assay [15], the target named is human Matrix Metalloproteinase-9 (MMP9), MMP9 (gene 4318) (UniProt P14780). The assay is described as follows: NVS_ENZ_hMMP9: NovaScreen (NVS) Enzymatic Assay for human Matrix Metalloproteinase-9 (MMP9) (AID 2283190).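 Note: cell-free recombinant MMP9 protease activity read by fluorescent substrate signal; active means inhibition seen as loss of fluorescence signal versus DMSO.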 The method in brief:
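Inhibition was scored as loss of fluorescence signal against DMSO controls. The recombinant protease was exposed to chemicals for 1 hour before reading; initial testing used 25 uM in duplicate.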

Assay [16] concerns the target human c-Jun N-terminal Kinases (JNK2), MAPK9 (gene 5601) (UniProt P45984). The assay can be described thus: NVS_ENZ_hJNK2: NovaScreen (NVS) Enzymatic Assay for human c-Jun N-terminal Kinases (JNK2) (AID 2283171). The method in brief: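 Cell-free recombinant human JNK2 activity assay; fluorescent substrate and product separated by electrophoretic mobility shift, read 1 h after dosing. Primary duplicate screen at 25 uM; actives run in concentration-response up to 50 uM, relative to DMSO.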

This note sets out measurements from PubChem BioAssay (EPA / NIEHS).

Values joined by “and” are separate entries in the source; they are usually repeats but may differ in a detail not shown here. Identical values can stand only once. Records with an inconclusive call do not appear. Active and inactive are the calls of the source. Rule for the calls: active = hit-call score of the fitted dose curve at least 0.9, where 1 is the maximum; inconclusive = response in the unintended direction; inactive = score below 0.9.

Chain of human Janus Kinase 2 (Jak2), JAK2 (gene 3717) (O60674 whole entry, looked up): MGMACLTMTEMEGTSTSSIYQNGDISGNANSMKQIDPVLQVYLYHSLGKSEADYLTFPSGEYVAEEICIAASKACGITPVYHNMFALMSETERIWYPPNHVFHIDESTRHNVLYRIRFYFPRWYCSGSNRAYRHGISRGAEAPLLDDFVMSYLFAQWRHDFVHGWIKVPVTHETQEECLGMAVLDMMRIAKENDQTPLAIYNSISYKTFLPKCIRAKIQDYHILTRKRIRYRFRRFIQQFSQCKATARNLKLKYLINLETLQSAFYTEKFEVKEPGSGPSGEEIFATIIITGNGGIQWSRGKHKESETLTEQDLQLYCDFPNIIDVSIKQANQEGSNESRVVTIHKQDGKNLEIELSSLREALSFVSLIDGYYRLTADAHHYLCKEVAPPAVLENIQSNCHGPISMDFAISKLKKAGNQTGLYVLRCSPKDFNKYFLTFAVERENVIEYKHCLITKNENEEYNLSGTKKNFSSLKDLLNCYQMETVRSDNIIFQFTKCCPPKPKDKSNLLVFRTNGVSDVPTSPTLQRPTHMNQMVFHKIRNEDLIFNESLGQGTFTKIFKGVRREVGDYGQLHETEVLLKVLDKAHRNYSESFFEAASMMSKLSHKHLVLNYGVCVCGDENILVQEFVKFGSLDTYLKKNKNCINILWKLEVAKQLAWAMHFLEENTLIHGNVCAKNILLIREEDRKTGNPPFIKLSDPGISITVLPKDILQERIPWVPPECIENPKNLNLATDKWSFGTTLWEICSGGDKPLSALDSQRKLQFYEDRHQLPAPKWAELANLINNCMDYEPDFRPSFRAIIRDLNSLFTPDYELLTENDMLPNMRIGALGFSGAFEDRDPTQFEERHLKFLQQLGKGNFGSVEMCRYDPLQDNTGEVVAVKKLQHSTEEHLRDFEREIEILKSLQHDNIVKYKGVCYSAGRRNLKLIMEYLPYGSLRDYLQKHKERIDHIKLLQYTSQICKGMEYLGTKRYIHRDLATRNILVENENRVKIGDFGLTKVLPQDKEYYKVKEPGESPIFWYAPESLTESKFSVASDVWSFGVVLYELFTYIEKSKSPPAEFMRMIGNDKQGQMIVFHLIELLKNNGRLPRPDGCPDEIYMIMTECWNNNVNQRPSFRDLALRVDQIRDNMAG
Chain of human Matrix Metalloproteinase-3 (MMP3), MMP3 (gene 4314) (P08254 whole entry, looked up): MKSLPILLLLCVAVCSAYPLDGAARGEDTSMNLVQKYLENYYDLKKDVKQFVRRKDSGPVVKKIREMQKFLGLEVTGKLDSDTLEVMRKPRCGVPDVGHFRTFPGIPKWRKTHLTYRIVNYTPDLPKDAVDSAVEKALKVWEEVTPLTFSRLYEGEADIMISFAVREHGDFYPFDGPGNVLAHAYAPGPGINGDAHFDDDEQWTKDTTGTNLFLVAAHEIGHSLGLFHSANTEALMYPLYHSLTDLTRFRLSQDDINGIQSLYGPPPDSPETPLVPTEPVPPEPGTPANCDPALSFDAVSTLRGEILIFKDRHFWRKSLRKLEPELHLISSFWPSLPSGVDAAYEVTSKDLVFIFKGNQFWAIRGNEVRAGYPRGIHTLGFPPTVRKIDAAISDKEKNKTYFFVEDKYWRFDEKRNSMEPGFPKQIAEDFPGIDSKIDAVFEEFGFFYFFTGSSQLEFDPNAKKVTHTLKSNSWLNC
Chain of human Ephrin type-A Receptor 1 (EphA1), EPHA1 (gene 2041) (P21709 whole entry, looked up): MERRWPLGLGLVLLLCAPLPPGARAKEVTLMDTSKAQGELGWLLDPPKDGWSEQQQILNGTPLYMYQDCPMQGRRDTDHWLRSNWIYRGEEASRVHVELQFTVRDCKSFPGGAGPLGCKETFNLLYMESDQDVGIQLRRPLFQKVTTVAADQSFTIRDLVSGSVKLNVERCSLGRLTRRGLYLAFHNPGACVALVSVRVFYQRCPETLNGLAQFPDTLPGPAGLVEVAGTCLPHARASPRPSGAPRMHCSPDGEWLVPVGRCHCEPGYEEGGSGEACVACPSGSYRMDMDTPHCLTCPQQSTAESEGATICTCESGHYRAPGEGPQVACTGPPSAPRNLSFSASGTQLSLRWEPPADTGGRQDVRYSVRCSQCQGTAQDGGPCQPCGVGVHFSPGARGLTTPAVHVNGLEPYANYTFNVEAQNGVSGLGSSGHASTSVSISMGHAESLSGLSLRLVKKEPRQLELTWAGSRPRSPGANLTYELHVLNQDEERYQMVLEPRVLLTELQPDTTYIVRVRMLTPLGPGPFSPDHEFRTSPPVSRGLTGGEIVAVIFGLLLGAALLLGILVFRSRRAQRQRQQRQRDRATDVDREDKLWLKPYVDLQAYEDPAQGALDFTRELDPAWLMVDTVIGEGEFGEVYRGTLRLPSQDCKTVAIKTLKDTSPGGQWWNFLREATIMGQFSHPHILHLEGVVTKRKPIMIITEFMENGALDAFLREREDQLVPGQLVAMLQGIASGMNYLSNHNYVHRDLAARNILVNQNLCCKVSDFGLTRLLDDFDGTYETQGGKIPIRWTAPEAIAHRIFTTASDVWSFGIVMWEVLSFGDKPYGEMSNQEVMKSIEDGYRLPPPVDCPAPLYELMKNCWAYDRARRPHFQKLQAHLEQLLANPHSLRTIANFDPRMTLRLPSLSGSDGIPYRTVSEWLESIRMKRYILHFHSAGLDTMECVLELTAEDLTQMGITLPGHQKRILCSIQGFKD
Chain of Histone deacetylase 3 (Homo sapiens) (O15379 whole entry, looked up): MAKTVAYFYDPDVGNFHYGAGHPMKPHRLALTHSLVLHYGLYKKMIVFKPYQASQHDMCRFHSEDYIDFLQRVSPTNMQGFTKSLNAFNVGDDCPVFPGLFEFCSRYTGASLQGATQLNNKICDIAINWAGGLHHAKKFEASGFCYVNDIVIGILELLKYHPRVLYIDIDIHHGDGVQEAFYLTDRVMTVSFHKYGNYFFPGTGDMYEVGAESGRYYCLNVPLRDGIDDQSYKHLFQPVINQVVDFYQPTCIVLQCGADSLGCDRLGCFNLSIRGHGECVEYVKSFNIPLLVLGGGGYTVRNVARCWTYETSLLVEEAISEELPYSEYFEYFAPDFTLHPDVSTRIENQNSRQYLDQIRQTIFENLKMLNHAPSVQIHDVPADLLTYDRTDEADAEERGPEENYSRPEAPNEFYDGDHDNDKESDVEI

As to `c1ccc(C[n+]2cccc3ccccc32)cc1`, in [1], the compound was classed as inactive.
As to `CN1C(=O)N(c2ccccc2Br)Cc2cnc(Nc3ccc4c(c3)OCC(CO)O4)nc21` (centres undefined), the AC50 in assay [2] is 7.73 µM (active); in assay [5], 6.38 µM (active); in [6], 1.09 µM (active). Further, the outcome in assay [3] and in assay [4] was inactive.
As for `OC12N=C(c3ccccc3)SC1Cc1cc(Cl)ccc12` (centres undefined), the result in [2] was inactive.
As for `CC(C)(C)c1csc(-c2cc3cc(OCc4ccccc4CC(=O)O)ccc3o2)n1`, in [7], the AC50 was 0.00515 µM (active). In addition, the outcome in [8] and in assay [9] was inactive.
For `CC(=O)N1CCN(c2ccc(OC[C@H]3CO[C@](Cn4ccnc4)(c4ccc(Cl)cc4Cl)O3)cc2)CC1`, in [1], the compound was called inactive.
With `O=c1ccc2ccccc2o1`, the compound was classed as inactive in assay [2].
With `O=C(OCCCCCCOC(=O)c1ccccc1)c1ccccc1`, in assay [7], the result was inactive.
For the compound `CC/C(=C(/CC)c1ccc(O)cc1)c1ccc(O)cc1`, the compound was called inactive in [10], in [8], in assay [11], in [5], in assay [12] and in assay [9]. For the same compound, the AC50 in assay [13] is 40 µM (active) and 17.3 µM (active) and 27.8 µM (active).
Regarding `CC1(C)NC(=O)N(c2ccc([N+](=O)[O-])c(C(F)(F)F)c2)C1=O`, in assay [10], the call was inactive.
As to `Clc1cc(Cl)c2c(c1)N=C1CCCCCN1C2`, the call in [10], in [2], in assay [5] and in assay [9] was inactive.
Regarding `CCN(Cc1cccc(S(=O)(=O)O)c1)c1ccc(C(=C2C=CC(=[N+](CC)Cc3cccc(S(=O)(=O)O)c3)C=C2)c2ccccc2S(=O)(=O)[O-])cc1`, the AC50 in assay [7] was 12.4 µM (active); in assay [11] it was 10.3 µM (active); in assay [4], 16.1 µM (active).
As for `O=C(O)Cn1c(=O)n(Cc2ccc(Br)cc2F)c(=O)c2ccc(Cl)cc21`, in assay [14], the compound was classed as inactive.
For `CN(C)c1ccc(C(=C2C=CC(=[N+](C)C)C=C2)c2ccc(N(C)C)cc2)cc1`, the outcome in assay [4] was inactive. Further, in assay [15], the AC50 was 14.5 µM (active).
`CCCC(=O)OCCC(C)C`: the outcome in assay [16] and in assay [8] was inactive.
Consider `O=CCCCC=O`, for which the result in [8] was inactive.
